PubChem BioAssay AID2156 (Johns Hopkins Ion Channel Center, 2009)
The campaign covered roughly 310,000 compounds. About 3,400 (1.1%) were called active. Many of the other results were omitted from the sample, so actives are more common in it than they were. Values without a mark were called inactive.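 The calls were made as follows: active = fluorescence ratio B-score at most minus 3 library SDs, with starting brightness B-score within 2 library SDs (cut at about -5.5 in these data); inactive = the rest, inconclusive results apart.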

The compounds below were run against Potassium voltage-gated channel subfamily KQT member 2 (Rattus norvegicus) (UniProt O88943) (assay: rat KCNQ2 potassium channel inhibitors, primary screen, cell-based, CHO-K1, FluxOR thallium flux, B-score (AID 2156)). Conditions: 20 min, at 10 µM; hits give low values.
Sequence of Potassium voltage-gated channel subfamily KQT member 2 (Rattus norvegicus) (O88943 whole entry, looked up): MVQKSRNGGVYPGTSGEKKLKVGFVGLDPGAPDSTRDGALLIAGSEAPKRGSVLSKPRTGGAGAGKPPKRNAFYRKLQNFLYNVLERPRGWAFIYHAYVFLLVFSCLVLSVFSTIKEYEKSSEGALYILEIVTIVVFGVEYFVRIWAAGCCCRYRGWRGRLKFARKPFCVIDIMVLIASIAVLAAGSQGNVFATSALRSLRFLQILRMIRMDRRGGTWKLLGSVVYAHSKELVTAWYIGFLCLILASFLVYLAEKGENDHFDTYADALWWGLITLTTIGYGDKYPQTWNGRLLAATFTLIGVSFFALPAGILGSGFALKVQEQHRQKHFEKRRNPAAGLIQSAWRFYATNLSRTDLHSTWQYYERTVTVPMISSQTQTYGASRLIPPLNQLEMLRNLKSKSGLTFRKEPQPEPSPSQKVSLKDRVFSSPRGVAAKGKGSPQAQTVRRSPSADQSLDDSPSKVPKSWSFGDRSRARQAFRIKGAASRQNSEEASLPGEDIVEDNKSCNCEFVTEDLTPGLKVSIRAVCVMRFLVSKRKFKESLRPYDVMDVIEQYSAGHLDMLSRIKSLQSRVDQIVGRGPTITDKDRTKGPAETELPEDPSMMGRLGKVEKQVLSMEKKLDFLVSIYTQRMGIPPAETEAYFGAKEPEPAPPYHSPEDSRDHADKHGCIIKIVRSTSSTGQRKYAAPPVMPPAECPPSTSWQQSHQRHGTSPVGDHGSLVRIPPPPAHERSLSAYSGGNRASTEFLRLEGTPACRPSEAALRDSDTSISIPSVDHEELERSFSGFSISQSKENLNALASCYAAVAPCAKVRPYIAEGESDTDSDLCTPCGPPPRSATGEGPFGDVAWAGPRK
For CC(=O)O[C@H]1CC[C@@]2(C)[C@@H](CC[C@@H]3[C@@H]2CC[C@]2(C)[C@@H](C(C)(C)O)C[C@@H]32)C1, the B-score was “inactive”. Compound O=C(CN1C(=O)c2ccccc2C1=O)NCc1ccc(C(=O)O)cc1 has a B-score of -0.02. In the case of Cc1ccc(Cl)cc1NC(=O)c1ccccn1, the B-score is reported as -3.49. For COc1ccc(-c2n[nH]c(C)c2-c2ccccc2OC)c(O)c1, the B-score was “inactive”. With CCOC(=O)C(C)Sc1nc2ccccc2c(=O)n1CC1CCCCC1 (centres undefined) the B-score was -10.1 (active). CCOC(=O)c1c(NC(=S)NC)sc2c1CCCC2 was tested, and the B-score was “inactive”. O=C(OCC(=O)N1CCCC1=O)c1cc(S(=O)(=O)N2CCOCC2)ccc1Cl was tested, and the B-score was -0.84. With CCN1CCN(CCNC(=O)c2ccc3c(c2)NC(=O)/C(=C\c2ccc(OC)c(OC)c2)S3)CC1 the B-score was -0.06. O=C1c2oc3ccc(Br)cc3c(=O)c2C(c2cccc(F)c2)N1CCO (centres undefined) gave a B-score of -4.46. With COc1ccc(/C(C)=N/NC(=O)CCC(=O)Nc2ccc(Cl)cc2Cl)c(OC)c1 the B-score was -2.5. CCc1ccccc1NC(=O)/C(=C/c1ccccc1)c1ccccc1 was tested, and the B-score was -9.3 (active). In the case of COC(=O)C1=C(C)N(c2ccc(Br)cc2)C(=O)/C1=C\c1ccco1, the B-score is reported as -1.96. In the case of Cc1cc(C)cc(NC(=O)COc2coc(CN3CCN(c4ccccc4)CC3)cc2=O)c1, the B-score is reported as “inactive”. Compound Cc1cc(OCC(=O)N(C)c2c(N)n(Cc3ccccc3)c(=O)[nH]c2=O)c(C(C)C)cc1Cl has a B-score of -0.02. CCCCCCCNC(=O)C1(CC2CC(c3cccc(Br)c3)=NO2)CCN(C(=O)c2cc(OCC)c(OCC)c(OCC)c2)CC1 (centres undefined) showed a B-score of -2.53. CC1CCN(C(=O)COC(=O)c2cc(S(=O)(=O)N3CCOCC3)ccc2Cl)CC1 was tested, and the B-score was “inactive”. With COCCn1c(SC(C)C(=O)NC2CC2)nnc1-c1cccc(C)c1 (centres undefined) the B-score was “inactive”. COc1ccccc1NC(=O)[C@H](COCc1ccccc1)NC(=O)OC(C)(C)C was tested, and the B-score was -6.32 (active). CC(Sc1nn(-c2ccc(Cl)cc2)c(=S)s1)C(=O)NCC1CCCO1 (centres undefined) gave a B-score of -0.45. Nc1cccnc1Sc1ccccc1 was tested, and the B-score was “inactive”. With Cc1onc(-c2ccccc2Cl)c1C(=O)NCCn1ccc2ccccc21 the B-score was -5.59 (active). O=C(Nc1ccon1)c1sc2ccccc2c1Cl gave a B-score of -0.39. For CCOc1ccc(NC(=O)c2ccc(NC(=O)CN3C(=O)C(=O)N(CC(C)C)C3=O)cc2)cc1, the B-score was “inactive”. In the case of CN(Cc1ccccc1F)C(=O)C(Cc1ccccc1)NC(=O)c1ccccc1 (centres undefined), the B-score is reported as -7.91 (active). For COCCNC(=O)COc1ccc(N(C)S(=O)(=O)c2ccc3ccccc3c2)cc1, the B-score was “inactive”. CCCCn1c(N)c(N(Cc2ccccc2OC)C(=O)COc2cc(C)ccc2Cl)c(=O)[nH]c1=O was tested, and the B-score was -0.97. CCOc1ccc(C(CC(=O)O)NC(=O)Cc2ccccc2)cc1OC (centres undefined) gave a B-score of -0.84. Compound CCOc1cc(N2CCOCC2)c(OCC)cc1NC(=O)COc1cccc2cccnc12 has a B-score of -3.14. In the case of CCCn1nc(C(=O)NNC(=O)CSCC(=O)Nc2cc(C)on2)c2ccccc2c1=O, the B-score is reported as -2.13. O=C(NCC1CCCO1)c1cc2c([nH]c3ccccc32)c(-c2ccc(F)cc2)n1 (centres undefined) was tested, and the B-score was -8.97 (active). With Cc1ccccc1NC(=O)Nc1ccccc1N1CCCCC1 the B-score was “inactive”. CCOC(=O)CSc1nc2c(c(=O)n(C)c(=O)n2C)n1Cc1ccccc1F was tested, and the B-score was “inactive”. With CC(C)(C)n1nnnc1C(c1cccs1)N(Cc1cccnc1)CC1CCCO1 (centres undefined) the B-score was -0.68. With CCC(CC)c1nnc(NC(=O)C2=COCCO2)s1 the B-score was -0.29. For COc1ccc(C2CC(c3cccs3)=NN2C(=O)COC(=O)c2cc3ccccc3cc2O)cc1OC (centres undefined), the B-score was “inactive”. For O=C(NCCCO)c1cc2c([nH]c3ccccc32)c(-c2ccc(F)cc2)n1, the B-score was “inactive”. For CCCn1c(C)cc(/C=C(\C#N)C(=O)OCC(=O)N(C)c2c(N)n(Cc3ccccc3)c(=O)[nH]c2=O)c1C, the B-score was -0.77. With COC(=O)c1ccc(C(NC(=O)OCc2ccccc2)/C(F)=C/[C@@H](C)C(=O)O)cc1 (some centres undefined) the B-score was -1.01. With O=C(Cc1ccccc1)n1nc(-c2ccccc2)nc1NCc1ccco1 the B-score was -5.57 (active). Clc1ccc(CSc2nnc(/C=C/c3ccccc3)o2)c(Cl)c1 showed a B-score of -5.38. With Cc1cc(CNC(=O)c2cccc([N+](=O)[O-])c2)c2ccccc2n1 the B-score was “inactive”. CN1CCN(S(=O)(=O)c2ccc(Nc3ccc(F)cc3)nc2)CC1 showed a B-score of -0.21. In the case of COC(=O)[C@@]12CCCN1[C@H](c1ccc(-c3ccc(F)cc3)c(OC)c1)[C@H]1C(=O)N(C)C(=O)[C@H]12, the B-score is reported as “inactive”. With CC1=CC(C)(C)Nc2ccc(OC(=O)C(Cc3ccccc3)N3C(=O)C4CCCCC4C3=O)cc21 (centres undefined) the B-score was -7.42 (active). With CC(=O)Nc1ccc(NC(=O)CSc2nnnn2C2CCCCC2)cc1 the B-score was -0.45. With CC1=C(C(=O)Nc2ccccc2)C(c2ccco2)C(C#N)=C(SCC(N)=O)N1 (centres undefined) the B-score was “inactive”. Cc1ccc(S(=O)(=O)N(C)c2ccc(OCC(=O)OCC(=O)N(CC#N)c3ccccc3)cc2)cc1 was tested, and the B-score was “inactive”. Work on COc1ccc(CNS(=O)(=O)c2cc3c4c(c2)CCN4C(=O)CC3)cc1 yielded a B-score of -1.56. CC(C)OCCCNc1ncnc2c1[nH]c1ccc(F)cc12 showed a B-score of -0.41. With CCCCN(C)CCCNC(=O)c1cc(-c2cccs2)nc2ccccc12 the B-score was “inactive”. In the case of COc1ccc(C)cc1NC(=O)C(OC(=O)c1cccc(S(=O)(=O)N(C)c2ccccc2)c1)c1ccccc1 (centres undefined), the B-score is reported as -7.07 (active). In the case of CCCCn1c(N)c(N(CC(C)C)C(=O)c2cnc(C)cn2)c(=O)[nH]c1=O, the B-score is reported as “inactive”. In the case of CC(OC(=O)CCCOc1ccccc1)C(=O)Nc1ccc(Cl)cn1 (centres undefined), the B-score is reported as “inactive”. CC(C)n1c(NCc2c[nH]c3ccccc23)nc2ccccc21 was tested, and the B-score was -8.14 (active). CCOC(=O)c1c(NC(=O)Cn2nc(C(F)(F)F)cc2C)sc2c1CCC2 was tested, and the B-score was -0.09. Compound CC1=CC(C)(C)Nc2ccc(OC(=O)CN3C(=O)C4CCCCC4C3=O)cc21 (centres undefined) has a B-score of -1.65. Cc1ccc(OCC(=O)NC(C)c2ccccc2)cc1C (centres undefined) was tested, and the B-score was -1.87. In the case of CN(N)c1nc(N2CCCC2)nc(N2CCCC2)n1, the B-score is reported as -0.33. In the case of O=C(CSc1nc(=O)n2ccccc2n1)Nc1ccc2c(c1)OCCO2, the B-score is reported as -1.2.
